# Compound activity from PubChem.
# This is one part of a sample in which hits are shown more often than they occur.
# EZH2 inh – EZH2 (human) methyltransferase inhibition; Q15910; PRC2 H3K27 methylation, DELFIA TRF, 1 h; inhibition, % at 12.5 µM; hit rate 0.35% among 57,000;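 active means mean inhibition of replicates at least 50% and every single replicate also reaching 50%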;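 further: dimethyl H3K27 on biotinylated H3 21-44 peptide detected by antibody; plate controls were median neutral control wells for no effect and median positive control wells for full effect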
# Target sequence (Q15910 whole entry, looked up): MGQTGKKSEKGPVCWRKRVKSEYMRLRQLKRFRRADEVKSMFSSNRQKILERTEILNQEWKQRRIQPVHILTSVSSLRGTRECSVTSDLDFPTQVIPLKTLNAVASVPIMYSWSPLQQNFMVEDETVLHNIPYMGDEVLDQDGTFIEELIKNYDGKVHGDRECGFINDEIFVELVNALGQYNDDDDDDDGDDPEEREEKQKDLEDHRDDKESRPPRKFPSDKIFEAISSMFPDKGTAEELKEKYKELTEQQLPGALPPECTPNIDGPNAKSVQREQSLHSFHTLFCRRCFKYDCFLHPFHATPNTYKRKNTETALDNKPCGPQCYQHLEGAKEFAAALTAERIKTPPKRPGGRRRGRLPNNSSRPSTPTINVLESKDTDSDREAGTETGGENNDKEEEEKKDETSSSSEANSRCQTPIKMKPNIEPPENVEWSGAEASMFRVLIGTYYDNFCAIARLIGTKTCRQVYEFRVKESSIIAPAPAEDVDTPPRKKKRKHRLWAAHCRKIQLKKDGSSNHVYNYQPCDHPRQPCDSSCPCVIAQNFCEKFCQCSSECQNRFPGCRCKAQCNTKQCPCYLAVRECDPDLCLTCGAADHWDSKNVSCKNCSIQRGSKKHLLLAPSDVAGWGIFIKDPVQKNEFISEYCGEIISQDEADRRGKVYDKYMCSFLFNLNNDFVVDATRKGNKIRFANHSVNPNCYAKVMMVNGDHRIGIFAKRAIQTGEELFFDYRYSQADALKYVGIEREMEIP
# The depositor's hits bear a star.
SMILES,EZH2 inh
COc1cc(CO)cc(I)c1OCc1cccc(C(=O)O)c1,-11
COc1ccc2c(c1)c(CC(=O)OCc1ccccn1)c(C)n2C(=O)c1ccc(Cl)cc1,56*
COc1cc(/C=C/C=N/NC(=O)CCCCCCC(=O)Nc2ccccc2O)ccc1O,8
COC(=O)C1=CO[C@@H](O[C@@H]2O[C@H](CO)[C@@H](O)[C@H](O)[C@H]2O)[C@H]2[C@@H]1[C@H](OC(C)=O)C[C@]2(C)O,-12
C[C@H]1CN([C@@H](C)CO)C(=O)c2cc(NS(=O)(=O)c3cccs3)ccc2O[C@@H]1CN(C)Cc1ccccc1,3
COc1ccc(/C=C2/SC(=S)NC2=O)cc1COc1ccc(F)cc1F,92*
COc1ccc2cc(CCC(C)=O)ccc2c1,20
CS(=O)(=O)N(CC(=O)Nc1ccc(Cl)c(Cl)c1)c1ccc(Br)cc1,55*
Cc1ccc(NC(=O)CSc2nnnn2C2CC3CCC2C3)cc1 (stereo not drawn),14
COC(=O)c1c(N)c(C#N)c2n1CCC2,-8
COc1ccc(S(=O)(=O)N(C)CC(=O)Nc2cccc([N+](=O)[O-])c2)cc1Cl,-2
CCOc1ccc(-n2nc3cc(C)c(NC(=O)c4cc(-n5cnnc5)ccc4Cl)cc3n2)cc1,6
O=C(CSc1nnc(-c2cccc(Br)c2)n1-c1ccccc1)Nc1ccc(Cl)cc1,10
COc1c(O)cc2c(c1O)[C@H]1O[C@H](CO)[C@@H](O)[C@H](O)[C@@H]1OC2=O,8
C=CCNC(=O)CSc1nnc(-c2ccc3nonc3c2)n1C,7
COc1ccc(C(=O)Nc2cccc(N=[N+]=[N-])c2)cc1,-27
Cc1cc(Oc2ccccc2)nc(SCC(N)=O)n1,0
Cc1cc([N+](=O)[O-])ccc1NC(=O)CSc1nnc(-c2cc3ccccc3o2)n1C,-4
C[C@@H]1O[C@@H](O[C@H]2[C@H](Oc3cc(O)c4c(c3)O[C@H](c3ccc(O)c(O)c3)CC4=O)O[C@H](CO)[C@@H](O)[C@@H]2O)[C@H](O)[C@H](O)[C@H]1O,4
O=c1[nH]c2cc(Cl)ccc2c(-c2ccccc2)c1SC1=NCCS1,-2
O=C(CCCCC(=O)N/N=C/c1ccccc1)NO,0
NC(=O)c1c(NC(=O)CCSc2nc(-c3ccco3)cc(C(F)(F)F)n2)sc2c1CCCC2,8
Cc1ccc(-c2csc3ncnc(SCC(=O)Nc4ccc(S(N)(=O)=O)cc4)c23)cc1,-21
CC1=CC(=O)OC1(O)CCC(C)CC(=O)O (stereo not drawn),100*
CC(C)(C)[S@](=O)N1Cc2cc(C(=O)NCCc3ccncc3)nc(-c3cccc(-c4cccc(C#N)c4)c3)c2[C@@H]1CCO,-7
SMILES,EZH2 inh
C[C@@H]1CN([C@H](C)CO)C(=O)c2cc(NS(=O)(=O)c3cccs3)ccc2O[C@@H]1CN(C)Cc1ccccc1,-6
NC(=S)c1cc(-c2ccccc2)c(C(F)(F)F)s1,2
COc1cc(O[C@@H]2O[C@H](CO)[C@@H](O)[C@H](O)[C@H]2O)c2c(=O)cc(-c3ccccc3)oc2c1OC,-9
C[C@@H]1CN([C@@H](C)CO)S(=O)(=O)c2ccc(C3=CCCCC3)cc2O[C@H]1CN(C)Cc1cccc(C(=O)O)c1,56*
Cc1ccccc1OC(C)c1nc(-c2ccccn2)no1 (stereo not drawn),0
CNc1nc(SC(C)C(=O)OC)nc(N2CCOCC2)n1 (stereo not drawn),-24
CC1CCc2c(sc(NC(=O)COc3cccc4ccccc34)c2C#N)C1 (stereo not drawn),3
COC(=O)C1=COC(OC2OC(CO)C(O)C(O)C2O)C2C1C=CC2(O)CO (stereo not drawn),99*
C/C=C/[C@@H](CCn1cc(CCO)nn1)[Si](C)(C)c1ccc(OC)cc1,13
O=C(/C=C/c1ccc(OCCc2cccs2)cc1)NO,-1
COC(=O)[C@@H](O)[C@H]1[C@@]2(C)C[C@]3(O)C4[C@@H](O[C@]56CC(=O)O[C@@H](c7ccoc7)[C@@]5(C)CCC([C@]46O)[C@]13C)[C@H]2O (stereo partly drawn),100*
O=C(COc1ccccc1[N+](=O)[O-])Nc1ccc(Br)cc1C(=O)O,-8
Cc1ccc2c(CC(=O)NCc3ccco3)coc2c1C,-10
CCOC(=O)c1c(NC(=O)C2(C)Cc3ccccc3C(=O)O2)sc(C)c1C (stereo not drawn),21
CCOC(=O)c1c(NC(=O)C2CC(Cl)=CCC2C(=O)O)sc2c1CC(C)CC2 (stereo not drawn),25
Cc1cc(NC(=O)CSc2nc3ccccc3[nH]2)ccc1Br,8
Nc1nc(SCC(=O)c2ccc(Oc3ccccc3)cc2)n[nH]1,-10
CC(C)(C)c1ccc(C(=O)Nc2ccc(NC(=O)COc3ccc([N+](=O)[O-])cc3)cc2)cc1,2
C[C@@H]1O[C@@H](OCC2OC(OC3C(OC4C(Oc5c(-c6ccc(O)c(O)c6)oc6cc(O)cc(O)c6c5=O)OC(CO)C(O)C4O)OC(CO)C(O)C3O)C(O)C(O)C2O)[C@H](O)[C@H](O)[C@H]1O (stereo partly drawn),6
NCCCCCCNS(=O)(=O)c1cccc2c(Cl)cccc12,-11
COC(=O)c1ccc(C2C(Oc3ccc(OC)cc3)C(=O)N2Cc2ccc(F)cc2)cc1 (stereo not drawn),51*
C[C@H]1CN([C@@H](C)CO)S(=O)(=O)c2ccc(/C=C/c3ccccc3)cc2O[C@@H]1CN(C)Cc1ccc(C(=O)O)cc1,53*
O=C(NN=C1CCCCCC1)c1ccccc1O,17
O=C(Nc1ccc(S(=O)(=O)Nc2ccccc2Oc2ccc(Cl)cc2Cl)cc1)C1CC1,39
COc1c(OC)c(O)c2c(=O)cc(-c3ccc(O)cc3)oc2c1OC,3
O=S(=O)(Nc1nccs1)c1ccc(NS(=O)(=O)c2cc(Cl)ccc2Cl)cc1,-18
C[C@@H]1O[C@@H](O[C@H]2[C@@H]3C=CO[C@@H](O[C@@H]4O[C@H](CO)[C@@H](O)[C@H](O)[C@H]4O)[C@@H]3[C@@]3(CO)O[C@@H]23)[C@H](OC(=O)/C=C/c2ccc(O)c(O)c2)[C@H](O)[C@H]1O,18
Cc1ccc(NC(=O)CSc2nc(-c3ccccc3)cc(=O)[nH]2)cc1Cl,14
Cc1cc(-c2ccccc2)nc(SCC(=O)Nc2sc3c(c2C#N)CCCC3)n1,-2
